Measurements from the supplement of paper PMC10849652.
About 7,900 targets were measured; listed, in parts, are those with a hit and a random draw of the rest. About 0.6% of all pairs of compound and target were hits. Unmarked numbers belong to inactive results.

compound: C1=CC=C(C=C1)[C@H](COC2=CC3=C(C=C2)NC(=O)N3)NC(=O)C4=CC=CN(C4=O)CC5=CC(=C(C=C5)F)F; test: log2 fold change, soluble protein after heating vs DMSO (PISA); higher = thermal stabilisation; K562 cells, 10 uM, 30 min; active = over 0.2 and 3.5 SD of the protein, either way, in both replicates (recomputed)
In short: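 Quantification of soluble protein used TMTpro 16plex LC-MS/MS, with channel sums equalised. Samples were the supernatant after 21,000xg for 90 min of pooled aliquots from K562 cells (2×10^6 cells/mL) treated with 10 μM compound for 30 min, heated for 3 min over 48°C-58°C, and extracted in PBS with 0.5% NP-40 at 4°C. Values, from duplicates, describe thermal stability against control samples on a log2 fold-change scale.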

Sequence of UniProt Q9BSU3 (Q9BSU3 whole entry, looked up): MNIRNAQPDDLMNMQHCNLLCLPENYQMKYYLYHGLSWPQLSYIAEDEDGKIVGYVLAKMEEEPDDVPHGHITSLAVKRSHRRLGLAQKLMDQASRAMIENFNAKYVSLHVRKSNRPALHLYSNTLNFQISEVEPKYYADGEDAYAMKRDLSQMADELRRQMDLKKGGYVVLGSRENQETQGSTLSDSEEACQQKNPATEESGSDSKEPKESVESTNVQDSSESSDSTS
Sequence of UniProt Q9H000 (Q9H000 whole entry, looked up): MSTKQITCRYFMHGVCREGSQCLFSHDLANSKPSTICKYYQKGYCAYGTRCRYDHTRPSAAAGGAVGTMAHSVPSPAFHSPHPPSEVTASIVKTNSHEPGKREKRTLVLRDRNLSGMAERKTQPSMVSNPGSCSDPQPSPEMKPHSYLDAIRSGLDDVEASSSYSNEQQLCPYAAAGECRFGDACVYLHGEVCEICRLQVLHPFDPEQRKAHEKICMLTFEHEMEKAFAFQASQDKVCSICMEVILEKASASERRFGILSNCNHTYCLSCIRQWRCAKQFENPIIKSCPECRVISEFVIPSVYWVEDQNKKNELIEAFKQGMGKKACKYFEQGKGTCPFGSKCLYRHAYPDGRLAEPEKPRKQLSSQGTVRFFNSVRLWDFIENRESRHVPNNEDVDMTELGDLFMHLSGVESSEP
Sequence of UniProt Q5VVJ2 (Q5VVJ2 whole entry, looked up): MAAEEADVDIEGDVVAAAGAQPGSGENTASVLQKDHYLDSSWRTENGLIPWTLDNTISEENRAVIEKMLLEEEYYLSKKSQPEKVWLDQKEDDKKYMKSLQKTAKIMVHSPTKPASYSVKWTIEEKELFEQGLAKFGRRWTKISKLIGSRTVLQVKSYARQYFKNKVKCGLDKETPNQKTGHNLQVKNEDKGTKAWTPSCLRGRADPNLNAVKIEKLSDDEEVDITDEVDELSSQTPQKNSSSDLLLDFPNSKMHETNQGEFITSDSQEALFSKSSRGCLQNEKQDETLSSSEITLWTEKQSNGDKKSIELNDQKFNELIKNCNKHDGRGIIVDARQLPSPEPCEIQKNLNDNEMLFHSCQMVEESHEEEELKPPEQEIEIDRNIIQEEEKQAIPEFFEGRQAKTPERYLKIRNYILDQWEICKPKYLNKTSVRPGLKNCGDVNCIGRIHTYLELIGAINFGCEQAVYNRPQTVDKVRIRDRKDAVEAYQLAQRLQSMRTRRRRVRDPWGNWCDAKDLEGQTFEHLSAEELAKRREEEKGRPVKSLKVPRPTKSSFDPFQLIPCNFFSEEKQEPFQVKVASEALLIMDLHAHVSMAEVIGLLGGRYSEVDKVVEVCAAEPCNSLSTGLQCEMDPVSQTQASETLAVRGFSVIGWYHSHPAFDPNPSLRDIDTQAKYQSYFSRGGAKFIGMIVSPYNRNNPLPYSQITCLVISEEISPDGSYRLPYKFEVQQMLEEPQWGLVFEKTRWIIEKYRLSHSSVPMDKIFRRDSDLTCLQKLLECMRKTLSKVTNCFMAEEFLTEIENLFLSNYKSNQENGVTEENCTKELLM
Sequence of UniProt P30414 (P30414 whole entry, looked up): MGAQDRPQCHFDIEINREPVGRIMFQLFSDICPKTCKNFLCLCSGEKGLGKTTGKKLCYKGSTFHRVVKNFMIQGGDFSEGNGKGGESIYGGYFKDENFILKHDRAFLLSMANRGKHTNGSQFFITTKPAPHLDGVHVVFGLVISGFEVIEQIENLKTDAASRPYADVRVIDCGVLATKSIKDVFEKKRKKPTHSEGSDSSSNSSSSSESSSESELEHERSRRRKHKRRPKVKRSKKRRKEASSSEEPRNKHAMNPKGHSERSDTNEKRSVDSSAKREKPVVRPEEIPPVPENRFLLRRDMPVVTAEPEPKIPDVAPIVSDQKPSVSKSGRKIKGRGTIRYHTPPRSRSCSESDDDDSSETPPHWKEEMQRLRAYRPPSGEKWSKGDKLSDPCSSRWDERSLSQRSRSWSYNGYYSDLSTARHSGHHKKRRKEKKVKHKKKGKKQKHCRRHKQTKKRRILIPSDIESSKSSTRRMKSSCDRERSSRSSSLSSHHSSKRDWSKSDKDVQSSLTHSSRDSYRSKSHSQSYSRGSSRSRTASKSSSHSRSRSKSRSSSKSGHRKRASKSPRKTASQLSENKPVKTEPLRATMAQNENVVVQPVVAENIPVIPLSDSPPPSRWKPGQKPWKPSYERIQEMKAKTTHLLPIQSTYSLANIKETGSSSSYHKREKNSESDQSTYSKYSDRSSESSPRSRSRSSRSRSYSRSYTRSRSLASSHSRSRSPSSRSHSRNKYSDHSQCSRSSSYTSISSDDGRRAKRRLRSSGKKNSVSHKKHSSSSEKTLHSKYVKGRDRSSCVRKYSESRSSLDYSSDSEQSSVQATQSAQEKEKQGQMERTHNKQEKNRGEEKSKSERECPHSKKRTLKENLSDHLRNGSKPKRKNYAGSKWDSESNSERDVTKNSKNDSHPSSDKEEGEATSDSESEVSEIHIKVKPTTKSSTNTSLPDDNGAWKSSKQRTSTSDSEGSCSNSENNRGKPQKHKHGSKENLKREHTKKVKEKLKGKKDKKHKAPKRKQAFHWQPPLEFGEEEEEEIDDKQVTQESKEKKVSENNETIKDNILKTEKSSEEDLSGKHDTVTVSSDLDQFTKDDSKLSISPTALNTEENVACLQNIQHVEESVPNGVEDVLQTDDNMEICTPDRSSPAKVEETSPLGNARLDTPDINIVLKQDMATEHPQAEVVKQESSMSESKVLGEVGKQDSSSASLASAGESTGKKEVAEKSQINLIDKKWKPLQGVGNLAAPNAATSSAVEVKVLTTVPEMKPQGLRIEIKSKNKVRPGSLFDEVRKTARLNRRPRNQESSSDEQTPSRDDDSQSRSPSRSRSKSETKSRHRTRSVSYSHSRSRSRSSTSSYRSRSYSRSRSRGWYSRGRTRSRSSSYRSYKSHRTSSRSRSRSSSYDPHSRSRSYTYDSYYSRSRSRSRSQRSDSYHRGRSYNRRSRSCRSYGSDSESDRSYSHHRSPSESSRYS
Sequence of UniProt Q9ULX3 (Q9ULX3 whole entry, looked up): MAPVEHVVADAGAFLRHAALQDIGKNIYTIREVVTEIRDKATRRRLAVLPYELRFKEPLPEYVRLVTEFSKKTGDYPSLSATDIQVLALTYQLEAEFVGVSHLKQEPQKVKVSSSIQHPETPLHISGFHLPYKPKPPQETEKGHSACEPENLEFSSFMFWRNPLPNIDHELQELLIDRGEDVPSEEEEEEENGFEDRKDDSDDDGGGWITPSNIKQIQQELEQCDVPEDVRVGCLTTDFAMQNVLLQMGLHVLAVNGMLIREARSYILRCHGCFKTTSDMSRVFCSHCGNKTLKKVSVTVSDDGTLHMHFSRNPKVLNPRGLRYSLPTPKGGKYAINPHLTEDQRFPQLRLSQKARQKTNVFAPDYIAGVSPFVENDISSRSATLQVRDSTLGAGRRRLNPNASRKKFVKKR
Sequence of UniProt Q9Y2X3 (Q9Y2X3 whole entry, looked up): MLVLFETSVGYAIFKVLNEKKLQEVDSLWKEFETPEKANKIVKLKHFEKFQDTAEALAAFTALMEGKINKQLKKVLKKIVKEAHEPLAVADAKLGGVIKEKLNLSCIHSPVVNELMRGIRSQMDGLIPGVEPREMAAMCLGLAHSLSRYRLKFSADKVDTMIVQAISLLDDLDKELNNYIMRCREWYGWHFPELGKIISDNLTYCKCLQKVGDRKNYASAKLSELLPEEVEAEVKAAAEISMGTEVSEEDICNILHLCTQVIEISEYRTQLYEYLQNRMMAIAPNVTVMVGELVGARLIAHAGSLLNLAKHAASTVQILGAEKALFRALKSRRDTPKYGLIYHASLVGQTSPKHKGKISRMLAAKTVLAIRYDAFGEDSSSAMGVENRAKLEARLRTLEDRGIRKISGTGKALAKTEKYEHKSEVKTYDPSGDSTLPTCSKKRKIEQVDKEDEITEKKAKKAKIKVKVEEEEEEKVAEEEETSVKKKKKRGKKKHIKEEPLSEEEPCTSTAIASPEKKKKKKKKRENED
Sequence of UniProt Q9HAN9 (Q9HAN9 whole entry, looked up): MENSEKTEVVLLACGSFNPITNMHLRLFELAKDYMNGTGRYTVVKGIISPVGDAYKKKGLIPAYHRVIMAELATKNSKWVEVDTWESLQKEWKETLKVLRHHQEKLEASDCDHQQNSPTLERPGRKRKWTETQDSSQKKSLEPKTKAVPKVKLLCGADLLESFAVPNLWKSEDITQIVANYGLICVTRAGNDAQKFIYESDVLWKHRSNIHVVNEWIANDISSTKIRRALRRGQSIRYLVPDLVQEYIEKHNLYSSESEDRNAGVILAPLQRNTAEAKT
Sequence of UniProt Q8N573 (Q8N573 whole entry, looked up): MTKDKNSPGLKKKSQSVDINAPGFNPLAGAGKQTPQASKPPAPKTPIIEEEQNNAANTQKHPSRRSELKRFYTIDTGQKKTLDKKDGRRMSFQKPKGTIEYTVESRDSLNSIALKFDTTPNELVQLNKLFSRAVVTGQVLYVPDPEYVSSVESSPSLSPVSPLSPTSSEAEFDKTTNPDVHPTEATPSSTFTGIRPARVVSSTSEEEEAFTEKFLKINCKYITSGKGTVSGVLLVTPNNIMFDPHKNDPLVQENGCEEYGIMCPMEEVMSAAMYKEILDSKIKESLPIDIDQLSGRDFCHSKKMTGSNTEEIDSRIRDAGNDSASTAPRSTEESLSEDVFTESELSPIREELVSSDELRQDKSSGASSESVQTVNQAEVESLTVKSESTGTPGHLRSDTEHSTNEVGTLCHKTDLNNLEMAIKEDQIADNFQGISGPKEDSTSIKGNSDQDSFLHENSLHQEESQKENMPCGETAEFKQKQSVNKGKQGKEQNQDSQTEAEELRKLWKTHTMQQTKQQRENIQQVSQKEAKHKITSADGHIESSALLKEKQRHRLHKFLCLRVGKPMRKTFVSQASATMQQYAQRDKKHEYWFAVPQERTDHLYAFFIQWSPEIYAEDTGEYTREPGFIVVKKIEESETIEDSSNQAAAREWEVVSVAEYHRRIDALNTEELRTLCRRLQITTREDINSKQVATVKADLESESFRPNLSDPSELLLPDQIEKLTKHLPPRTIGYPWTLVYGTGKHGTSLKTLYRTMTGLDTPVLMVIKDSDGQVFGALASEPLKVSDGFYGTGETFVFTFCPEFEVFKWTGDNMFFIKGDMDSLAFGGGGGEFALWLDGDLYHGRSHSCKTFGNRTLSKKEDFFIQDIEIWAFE

Row | Target | log2 fold change
1 | MSTO1 (UniProt Q9BUK6) | -0.041
2 | NA (UniProt B2RBV5) | 0.002
3 | MYSM1 (UniProt Q5VVJ2) | 0.07
4 | NCAPD2 (UniProt Q15021) | -0.078
5 | MRPS26 (UniProt Q9BYN8) | -0.075
6 | NAA11 (UniProt Q9BSU3) | 0.009
7 | NME2P1 (UniProt O60361) | -0.171
8 | NMD3 (UniProt Q96D46) | -0.046
9 | NRGN (UniProt Q92686) | 0.048
10 | NIPSNAP2 (UniProt C9J7B1) | -0.069
11 | MINK1 (UniProt Q8N4C8) | -0.036
12 | MORC3 (UniProt Q14149) | -0.043
13 | MKNK1 (UniProt Q9BUB5) | -0.056
14 | MKRN2 (UniProt Q9H000) | 0.029
15 | NFATC2 (UniProt Q13469) | -0.063
16 | NFATC2IP (UniProt Q8NCF5) | -0.051
17 | NOB1 (UniProt Q9ULX3) | -0.048
18 | MON1B (UniProt Q7L1V2) | -0.032
19 | NDUFA6 (UniProt P56556) | -0.017

Row | Target | log2 fold change
20 | MRPS27 isoform 2 (UniProt Q92552) | -0.063
21 | NMT1 (UniProt P30419) | 0
22 | NR2C2AP isoform 2 (UniProt Q86WQ0) | -0.016
23 | NA (UniProt J3KR12) | -0.042
24 | NCOR1 (UniProt O75376) | -0.102
25 | MOB3B (UniProt Q86TA1) | 0
26 | PAK1 isoform 2 (UniProt Q13153) | -0.152
27 | OVCA2 (UniProt Q8WZ82) | -0.152
28 | NAA38 isoform 2 (UniProt Q9BRA0) | 0.038
29 | MITD1 (UniProt Q8WV92) | -0.058
30 | NDUFB7 (UniProt P17568) | -0.032
31 | NKTR (UniProt P30414) | 0.014
32 | MORC2 (UniProt Q9Y6X9) | -0.293
33 | NIPSNAP2 (UniProt O75323) | -0.038
34 | MSH3 (UniProt P20585) | 0.008
35 | OXSR1 (UniProt O95747) | -0.039
36 | NMNAT1 (UniProt Q9HAN9) | 0.1
37 | NOP58 (UniProt Q9Y2X3) | 0.039
38 | OXR1 (UniProt Q8N573) | -0.021
